The text below walks through data of PubChem BioAssay (NCATS).

Test [1] concerns the target Lysosomal acid glucosylceramidase (Homo sapiens) (UniProt P04062). The experiment in a line: Glucocerebrosidase-p2 (AID 348; in the data active means potency below about 10 µM; further: potency means the concentration at half of the fitted maximal effect). Conditions: purified GBA, blue fluorogenic substrate, 40 min. The gist of the method:
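Compounds titrated from 0.6 nM upwards against 0.2 nM enzyme in pH 5.9 citric acid/KH2PO4, taurocholate, tween-20; blue fluorogenic substrate 80 uM, 40 min room temperature, stopped and read Ex 365/Em 440 for AC50.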

The nature of test [2]: AP1 Signaling Pathway (AID 357; active means well fitted curve in either direction with a large enough effect, not every such curve was filed as active; further: on the % scale 0 is the no-effect control and ±100 the full control effect). Conditions: ME-180 AP-1-bla reporter, EGF-induced, beta-lactamase ratio, 5 h; at 7.69 µM (top of the series) unless noted. The procedure, abridged:
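ME-180 cells with beta-lactamase reporter under AP-1 response element, stimulated with EC50 EGF; compounds tested in titration series, 5 h at 37 °C. CCF4 substrate added 2.5 h at room temperature; 460/530 nm emission ratio gave %activity and AC50.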

Test [3] is described as follows: NFAT Signaling Pathway (AID 444; active means well fitted curve in either direction with a large enough effect, not every such curve was filed as active;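 further: carbachol stimulus at about its EC50 of 1 µM final; on the % scale 0 is the no-effect control and ±100 the full control effect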). Conditions: Jurkat NFAT-bla M1, carbachol, beta-lactamase ratio, 5 h; at 7.69 µM (top of the series) unless noted. The procedure, abridged:
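Jurkat cells carrying an NFAT-driven β-lactamase reporter and co-transfected muscarinic M1 receptor were treated with compound plus carbachol (1 uM final, an EC50 level) for 5 h at 37 °C. CCF4 loading followed for 1 h at RT; 460/530 nm ratio gave %activity.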

In test [4] the target is Glucocorticoid receptor (Homo sapiens) (UniProt P04150). Description: GR-GFP Redistribution (AID 450;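 active means compounds whose dose series gives a full or clear partial fitted curve of increased nuclear translocation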; further: potency means the concentration at half of the fitted maximal effect). Conditions: U2OS GR-GFP nuclear translocation, laser cytometry, 2 h.
The target is the same in test [5]. The experiment in a line: GR-EFC Redistribution (AID 451; calls by dose curve; further: potency means the concentration at half of the fitted maximal effect). Conditions: CHO-K1 GR-EFC translocation, beta-gal luminescence, 2 h. The procedure, abridged: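 CHO-K1 cells stably expressing nuclear-localized β-gal enzyme acceptor and GR fused C-terminally to the enzyme donor fragment; ligand-driven nuclear translocation restores β-gal by complementation. Compounds titrated up to 46 uM final, 2 h at 37 °C; luminescence read.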

Test [6] concerns the target Mitogen-activated protein kinase 10 (Mus musculus) (UniProt Q61831). The experiment in a line: JNK3 AlphaScreen Assay (AID 530; active means well fitted curve in either direction with a large enough effect, not every such curve was filed as active;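 further: kinase came from lysate of stimulated human HepG2 cells; signal reports phosphorylation of biotinylated GST-cJun 1-79 at Ser73 with 10 µM ATP; on the % scale 0 is the no-effect control and ±100 the full control effect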). Conditions: JNK3 lysate, c-Jun phosphorylation; series mostly up to 57.1 µM. The gist of the method:
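JNK3 came from HepG2 lysates pre-activated with IL-1beta and TNF-alpha and phosphorylated biotinylated GST-cJun (1-79) at 10 uM ATP, pH 7.6, room temperature. Compounds were titrated. AlphaScreen signal used anti-phospho-cJun (Ser73) antibody.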

The target of test [7] is Cytochrome P450 3A4 (Homo sapiens) (UniProt P08684). The experiment in a line: qHTS Assay for Inhibitors and Substrates of Cytochrome P450 3A4 (AID 884). Further: potency means the concentration at half of the fitted maximal effect; nearly all actives have a fitted effect of over 50% in size. Conditions: recombinant CYP3A4, Luciferin-PPXE luminescence; series mostly up to 57.1 µM. The procedure, abridged: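 20 nM human CYP3A4 with 25 uM Luciferin-PPXE (at KM) in 200 mM KPO4, preincubated 10 min with compound; NADPH regeneration started a 60 min RT reaction. Luciferin detected by luminescence, normalized to 57 uM ketoconazole as full inhibition.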

Test [8] has the same target. The experiment in a line: qHTS Assay for Activators of Cytochrome P450 3A4 (AID 885). Further: nearly all actives have a fitted effect of over 65% in size. Conditions: recombinant CYP3A4, Luciferin-PPXE luminescence, 60 min; series mostly up to 57.1 µM. The gist of the method:
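Signal was normalized against complete inhibition by 57 uM ketoconazole. The reaction used 20nM CYP3A4 with 25uM Luciferin-PPXE, 10-min compound preincubation and a 60-min NADPH-supported step at RT.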
Background: qHTS replaces the single test concentration by a dilution series.

Test [9] deals with Cytochrome P450 2C19 (Homo sapiens) (UniProt P33261). The experiment in a line: qHTS Assay for Inhibitors and Substrates of Cytochrome P450 2C19 (AID 899). Further: potency means the concentration at half of the fitted maximal effect; nearly all actives have a fitted effect of over 60% in size. Conditions: recombinant CYP2C19, luciferin-H EGE luminescence; series mostly up to 57.1 µM. The gist of the method: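 In 50mM KPO4, the reaction held 5nM enzyme and KM-level (10uM) Luciferin-H EGE; it ran 60 min at 37C after NADPH regeneration and a 10 min compound preincubation. Luminescence values were scaled to 57uM ketoconazole as complete inhibition.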

A short description of test [10]: qHTS Assay for Lipid Storage Modulators (AID 1519; calls by dose curve). Conditions: Drosophila S3 cells, BODIPY lipid droplet/cell ratio, laser cytometry, cells loaded with oleic acid; for activity change, negative = inhibition: at 57.5 µM (top of the series). The procedure, abridged: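 Cells seeded at 5,000 per well were treated with compounds over a concentration series and loaded with oleic acid (400 uM, as added). Lipid droplet fluorescence (488 nm excitation, 500-530 nm channel) was read by laser-scanning cytometry and normalized to 20 uM Triacsin C.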

Test [11] deals with Dual specificity protein kinase CLK4 (Homo sapiens) (UniProt Q9HAZ1). The experiment in a line: qHTS Assay for Inhibitors of CDC-like Kinase 4 (Kinase-Glo Assay) (AID 1770). Further: nearly all actives have a fitted effect of over 65% in size. Further: potency means the concentration at half of the fitted maximal effect. Conditions: recombinant Clk4, Kinase-Glo ATP depletion luminescence; series mostly up to 66.7 µM. The procedure, abridged:
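Clk4 25 nM, RS peptide 100 uM, ATP 1 uM, pH 7.5 Tris, 10 mM MgCl2, 2.5 mM DTT; 4.5 h RT; ATP depletion read by Kinase-Glo luminescence.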

Test [12] shares this target. Description: qHTS Assay for Inhibitors of CDC-like Kinase 4 (ADP-Glo Assay) (AID 1771). Further: nearly all actives have a fitted effect of over 70% in size. Further: potency means the concentration at half of the fitted maximal effect. Conditions: recombinant CLK4, ADP-Glo luminescence; series mostly up to 80 µM. The procedure, abridged: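 Clk4 (25 nM) was incubated 1 hr at room temperature with 100 uM RS repeat peptide and 1 uM ATP in buffer with 2 mM MgCl2, 0.5 mM EGTA, 2.5 mM DTT. ADP formed was quantified by ADP-Glo luminescence.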

For test [13] the target is unchanged. The experiment in a line: qHTS Assay for Inhibitors of CDC-like Kinase 4 (ADP-FP Assay) (AID 1795). Further: nearly all actives have a fitted effect of over 60% in size. Further: potency means the concentration at half of the fitted maximal effect. Conditions: Transcreener ADP fluorescence polarization; series mostly up to 50 µM. The procedure, abridged:
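Kinase activity was followed as ADP output, converted from fluorescence polarization with a calibration curve. Reactions ran one hour at low ATP (1 uM) with RS peptide substrate.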

Test [14] addresses Ubiquitin carboxyl-terminal hydrolase 1 (Homo sapiens) (UniProt O94782). Description: Inhibitors of USP1/UAF1: Pilot qHTS (AID 504865).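 Further: rhodamine fluorescence freed from ubiquitin-rhodamine substrate followed over time; top concentration of the series differs between compounds; on the % scale 0 is the no-effect control and ±100 the full control effect; nearly all actives have a fitted effect of over 35% in size.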 Conditions: purified USP1/UAF1, Ub-rhodamine cleavage fluorescence; series mostly up to 54.9 µM. The procedure, abridged:
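Enzyme-free wells gave the negative control, while test wells held 1nM USP1/UAF1 preincubated with compound for 15 min at room temperature. Ub-Rho at 150nM final started the reaction, and fluorescence at 480/540 nm was recorded kinetically.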

Test [15] in a line: Primary qHTS for small molecule stabilizers of the endoplasmic reticulum resident proteome: Secreted ER Calcium Modulated Protein (SERCaMP) assay (AID 1508630). Further: on the % scale 0 is the no-effect control and ±100 the full control effect. Conditions: SH-SY5Y GLuc-SERCaMP (Gaussia luciferase released on ER calcium loss) secretion, thapsigargin, luminescence; series mostly up to 38.4 µM. The gist of the method: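 GLuc-SERCaMP-expressing SH-SY5Y cells, pretreated 16 h with compound, are challenged with thapsigargin to empty ER calcium stores; after 4 h, coelenterazine is added directly to the medium and luminescence is imaged.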

The target of test [16] is Cytochrome P450 1A2 (Homo sapiens) (UniProt P05177). The experiment in a line: p450-cyp1a2 (AID 410; calls by dose curve; further: potency means the concentration at half of the fitted maximal effect). Conditions: recombinant CYP1A2, luciferin-ME demethylation, luminescence; series mostly up to 57 µM. The procedure, abridged: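 Human CYP1A2 (20nM) demethylated Luciferin-ME at its Km (100uM) in 100mM KPO4. After 10 min compound preincubation, NADPH regeneration ran the reaction 60 min at room temperature. Luciferin was read by luminescence, normalized to 57 uM furafylline.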

The nature of test [17]: Stat Signaling Pathway (AID 446; active means well fitted curve in either direction with a large enough effect, not every such curve was filed as active). Conditions: ME-180 SIE beta-lactamase reporter, IL-6 stimulated, 5 h; at 7.69 µM (top of the series) unless noted. The procedure, abridged:
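Reporter line: ME-180 cervical carcinoma, SIE-beta-lactamase. Treatment: compound with 40 pM IL-6, 5 hrs, 37 C, in low-serum OPTI-MEM with 10 mM HEPES pH 7.3. Detection: 460/530 nm fluorescence.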

Test [18] has as its target 3',5'-cyclic-AMP phosphodiesterase 4B (Homo sapiens) (UniProt Q07343). The experiment in a line: qHTS Assay for Inhibitors of PDE-IV (AID 607; active means well fitted activation curve with a large enough effect in the main read-out, with a control signal flat, not every such curve was filed as active; further: % of control where 0% means no effect). Conditions: HEK293 ACTOne CNG channel cells, membrane potential fluorescence; series mostly up to 22.9 µM. The procedure, abridged:
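Cell-based read-out of cAMP via a modified cyclic nucleotide-gated channel and membrane potential dye (535/590 nm) in HEK293 cells expressing PDE4 endogenously. Compounds tested up to 22.9 uM final; 100 uM RO 20-1724 reference.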

Setting [19] is: measured here: cell count channel max response.
[20] abbreviates: measured here: lipid channel max response.

Inconclusive results are not listed. The source made the active and inactive calls. Unless noted, the call rests on the fitted dose curve; in most records, active means well fitted curve in the direction sought with a large enough effect; inconclusive means small, poorly fitted or top-dose-only effect, or another doubt; inactive means no such curve, though single readings can be large; an effect the other way counts as inactive or inconclusive.

Cytochrome P450 3A4 (Homo sapiens), sequence (P08684 whole entry, looked up): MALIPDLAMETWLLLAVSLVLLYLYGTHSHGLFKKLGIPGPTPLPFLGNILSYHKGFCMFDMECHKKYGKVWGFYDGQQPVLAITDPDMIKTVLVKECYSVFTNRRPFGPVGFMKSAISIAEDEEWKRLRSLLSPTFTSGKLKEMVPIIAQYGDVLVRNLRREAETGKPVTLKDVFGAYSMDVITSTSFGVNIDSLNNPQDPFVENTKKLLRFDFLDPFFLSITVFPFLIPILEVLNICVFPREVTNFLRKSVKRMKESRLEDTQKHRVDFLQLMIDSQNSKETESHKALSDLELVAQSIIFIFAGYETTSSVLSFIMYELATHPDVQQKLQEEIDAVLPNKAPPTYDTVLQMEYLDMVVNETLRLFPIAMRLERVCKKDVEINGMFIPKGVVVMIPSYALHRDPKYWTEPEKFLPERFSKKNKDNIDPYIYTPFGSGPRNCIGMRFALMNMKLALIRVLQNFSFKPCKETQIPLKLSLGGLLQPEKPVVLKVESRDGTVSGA
Lysosomal acid glucosylceramidase (Homo sapiens), sequence (P04062 whole entry, looked up): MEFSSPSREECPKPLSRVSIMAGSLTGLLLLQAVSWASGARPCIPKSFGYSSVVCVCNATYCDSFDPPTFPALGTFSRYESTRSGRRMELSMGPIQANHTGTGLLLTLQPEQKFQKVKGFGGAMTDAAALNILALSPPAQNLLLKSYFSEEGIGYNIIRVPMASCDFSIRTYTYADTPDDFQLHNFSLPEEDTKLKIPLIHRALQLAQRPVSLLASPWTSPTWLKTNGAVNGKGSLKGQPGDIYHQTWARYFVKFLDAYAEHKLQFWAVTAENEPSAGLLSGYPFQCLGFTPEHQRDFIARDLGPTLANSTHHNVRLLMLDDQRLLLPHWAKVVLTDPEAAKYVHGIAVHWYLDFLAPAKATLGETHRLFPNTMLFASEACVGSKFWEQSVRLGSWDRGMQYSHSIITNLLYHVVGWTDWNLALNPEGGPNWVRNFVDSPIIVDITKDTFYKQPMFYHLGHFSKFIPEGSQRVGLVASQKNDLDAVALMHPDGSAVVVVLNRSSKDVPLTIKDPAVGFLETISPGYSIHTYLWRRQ
Ubiquitin carboxyl-terminal hydrolase 1 (Homo sapiens), sequence (O94782 whole entry, looked up): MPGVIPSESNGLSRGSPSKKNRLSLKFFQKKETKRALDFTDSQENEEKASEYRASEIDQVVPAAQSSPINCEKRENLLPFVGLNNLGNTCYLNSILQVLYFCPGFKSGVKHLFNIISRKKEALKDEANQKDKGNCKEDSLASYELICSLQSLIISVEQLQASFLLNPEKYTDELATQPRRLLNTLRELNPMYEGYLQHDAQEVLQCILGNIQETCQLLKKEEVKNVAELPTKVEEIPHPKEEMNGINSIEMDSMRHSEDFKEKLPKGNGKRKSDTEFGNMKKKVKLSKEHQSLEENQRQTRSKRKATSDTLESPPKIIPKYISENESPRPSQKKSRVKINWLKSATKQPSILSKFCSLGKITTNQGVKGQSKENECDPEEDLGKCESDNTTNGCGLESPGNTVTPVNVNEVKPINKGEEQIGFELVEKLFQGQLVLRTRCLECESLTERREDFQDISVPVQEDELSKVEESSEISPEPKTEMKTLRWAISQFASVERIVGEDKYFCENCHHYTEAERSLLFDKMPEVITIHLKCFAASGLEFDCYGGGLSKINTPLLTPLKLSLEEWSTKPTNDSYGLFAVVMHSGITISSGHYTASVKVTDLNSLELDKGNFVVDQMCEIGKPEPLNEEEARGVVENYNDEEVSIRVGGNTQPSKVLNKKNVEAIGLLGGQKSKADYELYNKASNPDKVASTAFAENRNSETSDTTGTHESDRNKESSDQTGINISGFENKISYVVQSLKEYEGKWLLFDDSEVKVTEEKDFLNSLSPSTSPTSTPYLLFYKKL
Glucocorticoid receptor (Homo sapiens), sequence (P04150 whole entry, looked up, the tested form may be a part): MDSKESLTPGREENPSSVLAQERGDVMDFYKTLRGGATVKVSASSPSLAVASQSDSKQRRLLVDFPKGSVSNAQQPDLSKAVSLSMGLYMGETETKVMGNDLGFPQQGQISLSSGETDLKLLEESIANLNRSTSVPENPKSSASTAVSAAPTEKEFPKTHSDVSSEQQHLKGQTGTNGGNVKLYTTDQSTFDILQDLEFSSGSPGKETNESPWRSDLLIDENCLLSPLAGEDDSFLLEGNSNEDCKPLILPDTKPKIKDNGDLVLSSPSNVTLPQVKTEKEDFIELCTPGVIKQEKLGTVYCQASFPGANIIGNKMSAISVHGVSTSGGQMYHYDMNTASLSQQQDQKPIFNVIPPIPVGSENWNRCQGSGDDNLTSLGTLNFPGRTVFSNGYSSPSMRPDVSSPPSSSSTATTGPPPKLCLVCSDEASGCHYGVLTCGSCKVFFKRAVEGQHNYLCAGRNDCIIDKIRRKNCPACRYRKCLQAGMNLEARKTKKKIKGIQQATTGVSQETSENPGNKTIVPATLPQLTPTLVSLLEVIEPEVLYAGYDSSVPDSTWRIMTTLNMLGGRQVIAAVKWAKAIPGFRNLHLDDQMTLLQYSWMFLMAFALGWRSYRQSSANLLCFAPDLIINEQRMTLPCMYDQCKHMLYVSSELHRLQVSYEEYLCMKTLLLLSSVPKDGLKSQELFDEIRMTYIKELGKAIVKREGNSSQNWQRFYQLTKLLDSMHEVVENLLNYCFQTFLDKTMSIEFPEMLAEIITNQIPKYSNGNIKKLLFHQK
Dual specificity protein kinase CLK4 (Homo sapiens), sequence (Q9HAZ1 whole entry, looked up): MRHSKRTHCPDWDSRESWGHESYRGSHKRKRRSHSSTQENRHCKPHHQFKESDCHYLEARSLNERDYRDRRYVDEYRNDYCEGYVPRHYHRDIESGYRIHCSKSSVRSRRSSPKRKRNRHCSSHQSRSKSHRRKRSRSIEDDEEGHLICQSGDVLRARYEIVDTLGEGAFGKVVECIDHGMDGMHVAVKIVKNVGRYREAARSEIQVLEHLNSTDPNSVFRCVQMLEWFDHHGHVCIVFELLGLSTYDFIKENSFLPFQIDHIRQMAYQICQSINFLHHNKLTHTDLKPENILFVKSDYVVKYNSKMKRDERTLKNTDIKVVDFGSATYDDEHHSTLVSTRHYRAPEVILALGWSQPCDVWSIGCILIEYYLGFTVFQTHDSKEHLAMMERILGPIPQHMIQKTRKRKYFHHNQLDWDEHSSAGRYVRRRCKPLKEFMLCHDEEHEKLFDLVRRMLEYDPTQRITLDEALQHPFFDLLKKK
Cytochrome P450 1A2 (Homo sapiens), sequence (P05177 whole entry, looked up): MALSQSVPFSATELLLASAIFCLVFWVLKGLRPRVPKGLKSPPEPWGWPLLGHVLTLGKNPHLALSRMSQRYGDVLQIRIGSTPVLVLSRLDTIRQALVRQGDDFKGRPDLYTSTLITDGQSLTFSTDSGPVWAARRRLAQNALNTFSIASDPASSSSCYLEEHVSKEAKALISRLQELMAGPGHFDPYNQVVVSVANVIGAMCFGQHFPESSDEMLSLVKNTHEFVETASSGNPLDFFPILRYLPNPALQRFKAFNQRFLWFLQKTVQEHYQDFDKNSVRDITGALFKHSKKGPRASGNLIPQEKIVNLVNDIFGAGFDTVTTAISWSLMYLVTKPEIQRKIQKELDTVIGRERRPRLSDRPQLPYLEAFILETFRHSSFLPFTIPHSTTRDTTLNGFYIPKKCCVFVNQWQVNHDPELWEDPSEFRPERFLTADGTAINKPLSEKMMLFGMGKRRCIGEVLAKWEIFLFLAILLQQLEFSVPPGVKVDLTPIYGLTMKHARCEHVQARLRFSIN
3',5'-cyclic-AMP phosphodiesterase 4B (Homo sapiens), sequence (Q07343 whole entry, looked up): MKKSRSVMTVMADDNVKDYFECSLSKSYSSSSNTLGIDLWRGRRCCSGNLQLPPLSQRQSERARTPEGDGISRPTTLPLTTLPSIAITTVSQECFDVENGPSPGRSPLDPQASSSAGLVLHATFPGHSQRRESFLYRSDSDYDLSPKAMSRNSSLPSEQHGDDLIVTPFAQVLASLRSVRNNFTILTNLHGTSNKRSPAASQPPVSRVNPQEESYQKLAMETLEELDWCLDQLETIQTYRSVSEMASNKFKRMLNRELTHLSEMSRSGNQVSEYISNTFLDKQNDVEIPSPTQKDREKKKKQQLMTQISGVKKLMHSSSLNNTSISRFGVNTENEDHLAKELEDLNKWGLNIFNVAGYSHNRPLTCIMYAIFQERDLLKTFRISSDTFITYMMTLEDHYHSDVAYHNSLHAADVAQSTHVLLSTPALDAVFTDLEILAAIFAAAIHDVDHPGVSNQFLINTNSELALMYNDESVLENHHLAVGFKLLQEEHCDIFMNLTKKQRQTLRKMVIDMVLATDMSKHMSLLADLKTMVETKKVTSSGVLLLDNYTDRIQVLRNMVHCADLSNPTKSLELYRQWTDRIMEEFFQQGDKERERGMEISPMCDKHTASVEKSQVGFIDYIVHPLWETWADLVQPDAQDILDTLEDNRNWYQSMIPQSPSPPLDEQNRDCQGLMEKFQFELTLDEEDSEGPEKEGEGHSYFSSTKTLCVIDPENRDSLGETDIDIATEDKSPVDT
Cytochrome P450 2C19 (Homo sapiens), sequence (P33261 whole entry, looked up): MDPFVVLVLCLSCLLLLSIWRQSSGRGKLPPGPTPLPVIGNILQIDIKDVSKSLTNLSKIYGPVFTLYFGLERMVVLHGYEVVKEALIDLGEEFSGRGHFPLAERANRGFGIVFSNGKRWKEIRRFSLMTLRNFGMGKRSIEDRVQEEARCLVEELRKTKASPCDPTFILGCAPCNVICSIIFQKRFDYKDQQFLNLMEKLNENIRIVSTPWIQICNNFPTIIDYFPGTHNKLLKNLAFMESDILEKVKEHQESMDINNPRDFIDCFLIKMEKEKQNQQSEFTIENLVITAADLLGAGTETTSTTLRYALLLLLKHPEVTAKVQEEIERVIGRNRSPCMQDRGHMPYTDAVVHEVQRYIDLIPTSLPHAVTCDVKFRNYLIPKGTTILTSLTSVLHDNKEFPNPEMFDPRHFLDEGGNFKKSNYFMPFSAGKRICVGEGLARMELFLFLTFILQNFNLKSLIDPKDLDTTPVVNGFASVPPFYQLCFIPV

Regarding `Cc1ccccc1-c1ccc2ncnc(NC3CC3)c2c1`, the Potency in test [1] is > 11.4 µM (inactive); in test [4], > 46 µM (inactive); in [5], > 46 µM (inactive); in test [7], 3.16 µM (active); in test [9], 1.26 µM (active); in test [11] it was 11.2 µM (active). The Potency in test [12] was 7.08 µM (active); in test [13], 12.6 µM (active). Also, the activity change, negative = inhibition in [2] was 5.4% (inactive); in test [3], 3.53% (inactive); in [10] it was -3.61% (inactive). The molecule was called inactive in test [6]. For the same molecule, the Potency entry in [8], in [14] and in test [15] was “inactive” in each case. Besides, the max response was 4.35% in test [10] (setting [19]) and -0.878% in [10] (setting [20]).
On to `COCCNc1ncnc2ccc(-c3cccc(OC)c3)cc12`, for which the Potency was > 11.4 µM (inactive) in test [1]; 0.794 µM (active) in test [16]; > 46 µM (inactive) in test [4]; > 46 µM (inactive) in test [5]; 0.708 µM (active) in test [11]; 0.562 µM (active) in [12]. The Potency in test [13] is 0.501 µM (active). In test [17], the activity, negative = inhibition is -27.4% (inactive). Moreover, the call in [6] was inactive. The Potency result in test [18], in test [8], in test [14] and in test [15] was “inactive” each time. For the same molecule, the activity change, negative = inhibition in [10] was -4.77% (inactive). Moreover, the max response in test [10] (setting [19]) is -9.38%; in test [10] (setting [20]) it was -14.2%.
Regarding `COc1ccc(-n2c(=O)c(-c3ccc(Cl)cc3)nc3cnc(N4CCNCC4)nc32)cc1`, the Potency in test [1] is > 11.4 µM (inactive); in test [16] it was 12.6 µM (active); in test [5], > 46 µM (inactive). In addition, the Potency result in test [18], in [11], in test [12], in [13], in [14] and in [15] was “inactive” each time. Further, the activity change, negative = inhibition in [10] is 5.55% (inactive). The figures for the max response in [10] (setting [19]) and in [10] (setting [20]) were 9.83% and 16.5%, respectively.
